# Compound activity as filed in PubChem.
# Shown are actives, neighbours in structure and some others; about 3% of the full set was active somewhere.
# ALOX12 inh = Primary qHTS assay for inhibitors of human arachidonate 12S-lipoxygenase (ALOX12): Round 2; Potency, µM (series often up to 108 µM), without a hit: at the highest dose activity change, negative = inhibition, actives largely listed as inhibitors; 1.1% of 580,000 active; AID 1671190, 2021; purified 12hLO, xylenol orange hydroperoxide absorbance; Polyunsaturated fatty acid lipoxygenase ALOX12 (Homo sapiens), P18054
#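 Hydroperoxide product was detected by ferrous iron/xylenol orange as the 573 to 405 nm absorbance ratio. Arachidonic acid at 40 uM (final) was turned over for 30 min at room temperature by 150 nM human 12hLO, pH 7.0 Hepes buffer, after 15 min compound preincubation.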
# VDR inhibitor = Inhibitors of the vitamin D receptor (VDR): qHTS | Vitamin D3 receptor (Homo sapiens), P11473 | VDR-SRC2-3 peptide fluorescence polarization, 2 h | Potency, µM, without a hit: max response, negative = inhibition, most hits filed as inhibitors | 0.93% of 400,000 active | AID 504847, 2011
#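 The screen uses fluorescence polarization to detect compounds that interfere with recruitment of the SRC2-3 coactivator peptide to VDR; plates are read after 2 h at room temperature.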
# PLK1 PBD inh = qHTS for Inhibitors of PLK1-PDB (polo-like kinase 1 - polo-box domain): Primary Screen; Potency, µM, without a hit: max response, negative = inhibition, hits mostly inhibitors; 2.8% of 360,000 active; Plk1 PBD binding of FITC phosphopeptide, fluorescence polarization; Serine/threonine-protein kinase PLK1 (Homo sapiens), P53350; note: series mostly up to about 57 µM; nearly all actives have a fitted effect of over 65% in size
# Target sequence (P53350 whole entry, looked up, the tested form may be a part): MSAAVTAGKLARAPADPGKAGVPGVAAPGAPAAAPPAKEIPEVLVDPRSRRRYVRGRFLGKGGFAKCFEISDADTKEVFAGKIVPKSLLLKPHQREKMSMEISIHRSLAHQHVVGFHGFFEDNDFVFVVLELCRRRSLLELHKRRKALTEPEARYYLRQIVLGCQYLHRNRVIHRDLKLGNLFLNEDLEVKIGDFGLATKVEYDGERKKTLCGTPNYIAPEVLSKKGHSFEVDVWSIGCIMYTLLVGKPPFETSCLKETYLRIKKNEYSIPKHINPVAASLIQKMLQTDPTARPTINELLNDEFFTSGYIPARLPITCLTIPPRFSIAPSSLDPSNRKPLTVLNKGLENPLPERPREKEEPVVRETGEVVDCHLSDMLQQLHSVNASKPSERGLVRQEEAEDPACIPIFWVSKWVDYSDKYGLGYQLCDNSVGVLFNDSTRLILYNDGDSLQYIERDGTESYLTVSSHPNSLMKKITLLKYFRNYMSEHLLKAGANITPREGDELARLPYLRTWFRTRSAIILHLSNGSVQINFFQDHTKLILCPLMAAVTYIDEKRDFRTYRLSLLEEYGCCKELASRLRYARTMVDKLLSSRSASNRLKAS
# KAT2A inh = qHTS Assay for Inhibitors of GCN5L2. Potency, µM (highest dose often 58.9 µM), without a hit: top-dose activity change, negative = inhibition, most hits filed as inhibitors. AID 504327, 2011. GCN5L2 HAT assay, ThioGlo1 CoA-SH fluorescence. 0.21% of 390,000 active
#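 GCN5L2 (20 nM) in 50mM HEPES pH 7.5, 0.1mM EDTA, 0.01% Tween-20 preincubated 15 min with compounds at room temperature. Reaction started with H3(1-25) 75uM, acetyl-CoA 70uM, ThioGlo1 50uM; CoA-thiol fluorescence (Ex340/Em540) read at 0 and 20 min.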
# Numbers without * were called inactive; ? = inconclusive; nt = no result shown; ! = not confirmed by another sample; [ ] = dose if it differs, or a comment. Calls come from the whole dose curve; as a rule, active = well fitted curve in the direction sought with a large enough effect; inconclusive = small, poorly fitted or top-dose-only effect, or another doubt; inactive = no such curve, though single readings can be large; an effect the other way counts as inactive or inconclusive. % is set by controls: 0 for no effect and ±100 for the full control effect; potency is the fitted concentration of half-maximal effect.
SMILES,ALOX12 inh,VDR inhibitor,PLK1 PBD inh,KAT2A inh
CCOC(=O)c1cc(C)sc1/N=C/C1C(=O)NC(=S)NC1=O,-10.3%,?,5.32µM*,-7.5%
CC(C)Cn1cc(C(=O)NCC2CCCN2C)c2ccccc21 (centres undefined),-1.9%,nt,nt,nt
COc1ccc(N2C(=O)NC(=O)/C(=C/c3ccc4c(c3)Cc3ccccc3-4)C2=O)cc1,nt,nt,nt,-20.1%
O=c1[nH]c(=O)n(-c2ccccc2F)c(O)c1/C=C1\C=Nc2ccccc21,0.0%,-17.3%,4.23µM*,23.9%
S=C(Nc1ccccc1)Nc1cccc(Br)c1,?,-10.7%,26.7µM*,-5.6%
CCOC(=O)c1c(/N=C/C2C(=O)NC(=S)NC2=O)sc(C)c1C,nt,nt,nt,-1.3%
N#Cc1cc2c(cc1C(=O)c1cccs1)OCCO2,-5.3%,nt,nt,nt
CC(C)(C)CN1CCCC2(CC(c3cccnc3)=NO2)C1 (centres undefined),3.2%[12.5 µM],nt,nt,nt
Cc1cc(C)cc(C(=O)N2CCC3(CC2)c2nccn2-c2ccccc2CN3C)c1,7.6%,nt,nt,nt
CC12CCC3c4ccc(OP(=O)(N5CC5)N5CC5)cc4CCC3C1CCC2=O (centres undefined),23.7%,-7.5%,-6.0%,nt
CCC(CC)c1cc([C@H]2CN3CC[C@H]2C[C@@H]3CNC(=O)c2cccs2)nc(-c2ccncc2)n1,0.5%,nt,nt,nt
Cc1c(C=O)c2ccccc2n1Cc1cccc(F)c1,0.6%,20µM*,?,-4.1%
O=c1[nH]c(=O)n(Cc2ccccc2)c(O)c1/C=C1\C=Nc2ccccc21,?,-10.5%,?,-9.2%
Clc1cccc(N2Cc3cc(-c4ccccc4)ccc3-n3nncc3C2)c1,-54.6%,nt,-21.5%,nt
Cn1cc(C(=O)OCC(=O)NC(=O)NC(C)(C)C)c2ccccc21,9.5%,nt,nt,nt
O=C1NC(=S)N(c2ccccc2F)C(=O)/C1=C\c1cccs1,31.6µM*,?,7.52µM*,-18.9%
O=C1NC(=O)N(CC2CCCO2)C(=O)/C1=C/c1cccs1 (centres undefined),0.0%,-10.7%,?,-12.9%
COC(=O)C1=C(N)Oc2cc(C)oc(=O)c2C12C(=O)Nc1ccccc12 (centres undefined),100.0%,?,23.8µM*,-5.5%
O=C1C(Cl)=C(N2CCOCC2)C(=O)N1c1ccccc1F,-29.9%,14.1µM*,-13.4%,-4.5%
O=P(N1CC1)(N1CC1)N1CCc2ccccc21,-7.2%,-11.6%,-3.5%,nt
CC(=O)Nc1ccc(-c2ccc(=O)n3c2[C@@H]2C[C@@H](CN(C(=O)C(C)(C)C)C2)C3)cc1,26.0%[176 µM],nt,nt,nt
N#Cc1cnn2c(C(F)F)cc(-c3ccc(F)cc3)nc12,21.1%,nt,nt,nt
COc1cccc(CC(=O)N2[C@H]3CC[C@@H]2c2cnc(-c4ccccc4)nc2C3)c1,35.6%,nt,nt,nt
CC(C)C1C(=O)N2CCC[C@H]2[C@]2(O)O[C@](NC(=O)[C@@H]3C=C4c5cccc6[nH]cc(c56)C[C@H]4N(C)C3)(C(C)C)C(=O)N12 (some centres undefined),22.3%,44.7µM*,nt,-12.2%
CC1OC(OC2CCC3(C=O)[C@H]4CCC5(C)C(C6=CC(=O)OC6)CCC5(O)[C@@H]4CCC3(O)C2)CC2OC(C)(C)OC12 (some centres undefined),19.0%,nt,nt,nt
SMILES,ALOX12 inh,VDR inhibitor,PLK1 PBD inh,KAT2A inh
C[C@@H](N)Cc1cnc[nH]1,?,79.4µM*!,3.7%,-8.6%
O=C(N/N=C/C1C(=O)NC(=S)N(c2ccccc2)C1=O)c1cc(Br)c(O)c(Br)c1 (centres undefined),?,39.8µM*,3.36µM*,-13.4%
CCCCCCCCCCCCCCOS(=O)(=O)O,nt,28.2µM*,nt,8.91µM*
CC1=CC(=O)NP(=O)(Oc2ccc3ccccc3c2)N1 (centres undefined),0.0%,-9.7%,6.7µM*,31.6µM*
CCOc1ccc(N2C(=O)/C(=C/c3ccco3)C(=O)NC2=S)cc1,nt,79.4µM*,1.34µM*,22.4µM*
CCOC(=O)C1CCN(/C=C2/C(=O)NC(=S)N(c3cccc(OC)c3)C2=O)CC1,-14.3%,-19.9%,-12.9%,-1.8%
O=S(=O)(c1ccccc1)N1[C@H]2CC[C@@H]1c1cncnc1C2,23.7%,nt,nt,nt
COc1ccc(N2C(=O)/C(=C/c3ccc(OC)c(OC)c3)C(=O)NC2=S)cc1,50.1µM*,?,7.52µM*,-15.8%
C[C@@H](COc1ccccc1)N(CCCl)Cc1ccccc1,nt,25.1µM*,nt,-5.1%[21.4 µM]
N#CSCC(=O)N1c2ccccc2CCc2ccccc21,-5.2%,?,10.6µM*,-2.4%
C=C1C(=O)OC2CC3(C)OC3CCC(C)=CC(OC(C)=O)C12 (centres undefined),-7.1%,70.8µM*,-27.1%,nt
O=C(NCc1ccccc1)Oc1cccc(Cl)c1,?,3.4%,8.44µM*,-2.0%
COC1CN(c2cccc(F)c2)C12CCNCC2 (centres undefined),31.5%,nt,nt,nt
CC1=C(O)C(=O)C=C2C1=CC=C1C2(C)CCC2(C)C3CC(C)(C(=O)O)CCC3(C)CCC12C (centres undefined),4.47µM*,28.2µM*,2.12µM*,nt
COc1cc(N2CCOCC2)ccc1/C=C1\C(=O)NC(=O)N(C2CCCCC2)C1=O,?,-1.9%,?,-3.9%
Cc1ccc(Sc2ccc(C=C3C(=O)N(C)C(=O)N(C)C3=O)o2)cc1,35.5µM*,?,0.532µM*,-11.5%
COc1cc2c(cc1Oc1cccc(N(C)C)c1)NC(=O)C21CCN(CC2CC2)CC1,49.5%[176 µM],nt,nt,nt
O=C1C2CC=CCC2C(=O)N1SC(Cl)(Cl)Cl (centres undefined),39.8µM*,3.98µM*,nt,?
COc1ccc(-n2c(O)c(/C=C3\C=Nc4ccc(Br)cc43)c(=O)[nH]c2=O)cc1,?,?,1.06µM*,-4.5%
COc1cc2c(cc1Oc1cccc(N(C)C)c1)NC(=O)C21CCN(Cc2ccccc2)CC1,89.1µM*,nt,nt,nt
CN1CCC(O)(c2ccc(Cl)cc2)C(C(=O)c2ccc(Cl)cc2)C1 (centres undefined),?,?,4.74µM*,-2.7%
O=c1[nH]c(=O)n(CC2CCCO2)c(O)c1/C=C1\C=Nc2ccccc21 (centres undefined),?,9.5%,26.7µM*,24.6%
Cc1[nH]nc2c1C(c1ccc(-c3cccc(Cl)c3)o1)SCC(=O)N2 (centres undefined),-40.8%,nt,nt,nt
COc1ccc(N2C(=O)NC(=O)/C(=C\c3ccccc3[N+](=O)[O-])C2=O)cc1,?,50.1µM*,11.9µM*,3.0%
COc1ccc(S(=O)(=O)NC[C@H]2C[C@@H]3CCN2C[C@@H]3CN2CCOCC2)cc1,4.1%[176 µM],nt,nt,nt
SMILES,ALOX12 inh,VDR inhibitor,PLK1 PBD inh,KAT2A inh
O=C(CC1CCCC1)N1[C@H]2CC[C@@H]1c1cnc(-c3ccc(F)cc3)nc1C2,8.5%,nt,nt,nt
COc1ccc(-c2ccc3c(c2)CN(c2cccc(Cl)c2)Cc2cnnn2-3)cc1,17.8µM*,nt,-9.4%,nt
Cc1c(C=O)c2ccccc2n1Cc1ccccc1,0.0%,-1.2%,-9.5%,-11.3%
O=C1NC2(CCN(Cc3cccnc3)C2)COc2ccccc21 (centres undefined),84.2%[176 µM],nt,nt,nt
CCN1C(=O)C(=Cc2ccc(C)s2)C(=O)N(CC)C1=S,?,?,0.532µM*,-29.6%
COc1ccc(OC)c(C2=NS(=O)(=O)N(C)C(C(=O)N3CCC4(CC3)OCCO4)=C2)c1,-1.9%,-23.1%,29.9µM*,-1.9%
